Compound activity from PubChem BioAssay.
TGFb SMAD3 inh = inhibitors of TGF-b signaling; HepG2 CAGA-GFP TGF-b/SMAD3 reporter, GFP fluorescence, 18 h; TGF-beta stimulated, 500 pg/mL final; Potency, µM (doses to about 46.1 µM), inactives show at the top dose activity, negative = inhibition, usual class: inhibitors; 1.2% of 410,000 active; AID 588855; also: % is scaled to controls: 0 for no effect and ±100 for the full control effect; nearly all actives have a fitted effect of over 65% in size
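Per well, imaged GFP fluorescence of HEPG2 CAGA-GFP cells gives the signal; cells get compound, then TGF-beta (500 pg/mL final), 18 h at 37 degrees C; %Activity versus -TGF-beta and +DMSO controls.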
RORg inh = ROR gamma (mouse) transcription inhibition | P51450 | Drosophila S2 Gal4-RORgamma UAS-luciferase reporter, 20 h | Potency, µM (doses to about 53.6 µM), for inactives: at the highest dose activity change, negative = inhibition, actives largely listed as inhibitors | 5.4% of 310,000 active | AID 2551; also: % is scaled to controls: 0 for no effect and ±100 for the full control effect; nearly all actives have a fitted effect of over 60% in size
Target sequence (P51450 whole entry, looked up, the tested form may be a part): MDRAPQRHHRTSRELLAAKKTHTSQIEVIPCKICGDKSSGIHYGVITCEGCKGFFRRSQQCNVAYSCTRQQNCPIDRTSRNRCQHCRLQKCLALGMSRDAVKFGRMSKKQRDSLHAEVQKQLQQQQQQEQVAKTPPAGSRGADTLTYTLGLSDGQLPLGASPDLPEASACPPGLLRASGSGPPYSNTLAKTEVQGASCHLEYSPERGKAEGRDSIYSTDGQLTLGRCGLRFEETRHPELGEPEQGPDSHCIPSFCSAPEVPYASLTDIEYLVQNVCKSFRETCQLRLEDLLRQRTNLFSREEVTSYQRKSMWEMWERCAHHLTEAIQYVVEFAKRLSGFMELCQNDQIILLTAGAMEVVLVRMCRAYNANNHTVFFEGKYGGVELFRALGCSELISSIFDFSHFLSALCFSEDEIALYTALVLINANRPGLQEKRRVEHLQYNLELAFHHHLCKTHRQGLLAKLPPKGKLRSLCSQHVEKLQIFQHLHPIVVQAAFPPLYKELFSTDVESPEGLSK
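Read-out: Photinus luciferase luminescence; inhibitors lower reporter signal. Insect Schneider cells with Gal4-ROR gamma fusion under metallothionein promoter, UAS reporter; 700 uM final copper sulfate induction, 20 hr, ambient temperature.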
ATXN viability = viability counter-screen for ATXN expression inhibitors; S2 cells (HEK-293 line with an ATXN2-luciferase reporter) viability, CellTiter-Fluor protease fluorescence, 24 h; AID 651635; Potency, µM (series often up to 56.7 µM), most hits filed as cytotoxic; 0.49% of 400,000 active; also: nearly all actives have a fitted effect of over 40% in size
ATXN2 expr inh = inhibitors of ATXN2 expression; HEK-293 ATXN2-luciferase reporter, luminescence, 24 h; Potency, µM (top dose mostly 57 µM), without a hit: top-dose activity change, negative = inhibition, usual class: inhibitors; 0.72% of 360,000 active; AID 1745845; also: % is scaled to controls: 0 for no effect and ±100 for the full control effect; nearly all actives have a fitted effect of over 55% in size
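qHTS (up to 57 uM final) was run with 24 h compound exposure of reporter cells at 37 °C. Each well was multiplexed: SteadyGlo luminescence measured ATXN2-luciferase expression after a fluorogenic Gly-Phe-AFC viability readout (25 uM final).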
HepG2 tox = counter-screen for TGF-b inhibitors: cytotoxicity in HepG2 cells. HepG2 CAGA-GFP viability, ATP luminescence, 18 h. Potency, µM (top dose mostly 46.1 µM), without a hit: at the highest dose activity change, negative = cytotoxicity, most hits filed as cytotoxic. 0.76% of 410,000 active
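HepG2 CAGA-GFP cells (1000/well, DMEM with 1% FBS) received compound, then TGF-beta at 500 pg/mL final, and were incubated 18 hours at 37 degrees C. Viability was read by CellTiter-Glo luminescence. Media-only wells were set as complete cell-killing and DMSO as no toxicity.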
VP16 counter = Gal4-VP16 reporter inhibition counter-screen; Potency, µM (titrated, usually from 53.6 µM), inactives show top-dose activity, negative = inhibition, hits mostly inhibitors; 3.5% of 310,000 active; Drosophila S2 Gal4-VP16 UAS-luciferase, luminescence, 20 h;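 also: Gal4-VP16 expression switched on by copper sulfate through the metallothionein promoter; % is scaled to controls: 0 for no effect and ±100 for the full control effect; nearly all actives have a fitted effect of over 50% in size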
Numbers without * were called inactive; i = inactive; u = inconclusive; x = no result shown; [ ] = another dose, or the depositor's remark. Hits are enriched below; roughly 6.3% of the tested compounds scored in any of these assays. Calls follow the shape of the dose curve; as a rule, active = well fitted curve in the direction sought with a large enough effect; inconclusive = small, poorly fitted or top-dose-only effect, or another doubt; inactive = no such curve, though single readings can be large; an effect the other way counts as inactive or inconclusive. Potency is read from the fitted curve at half-maximal effect.

SMILES	TGFb SMAD3 inh	RORg inh	ATXN viability	ATXN2 expr inh	HepG2 tox	VP16 counter
CC(=O)c1ccc(Nc2ccc([N+](=O)[O-])c3nonc23)cc1	11.2µM*	11.8%[1.91 µM]	u	x	-19.5%	u
COc1ccc(/C=C(\C#N)C(=O)OCC(=O)Nc2ccc(-c3nc4ccc(C)cc4s3)cc2)cc1	-0.8%	0.501µM*	i	11.8%[11.3 µM]	-1.6%	2µM*
Cc1ccc(OCCn2c(CNc3cccc(C)c3)nc3ccccc32)cc1	12.6µM*	x	i	-15.5%	-35.0%	x
O=C(NCc1cccc(Cl)c1)c1ccc(S(=O)(=O)Nc2cccc(C(F)(F)F)c2)cc1	u	u	i	-5.9%	10µM*	u
Cc1ccc(-c2cc(C(=O)N3CCCC3)no2)cc1	-7.8%	11.2µM*	i	u	-25.4%	7.08µM*
CC(=O)C1(O)Cc2c(O)c3c(c(O)c2C(OC2CC(N)C(O)C(C)O2)C1)C(=O)c1c(O)cccc1C3=O (stereo not drawn)	1.58µM*	11.2µM*	x	x	-104.8%	u
COc1ccc(-c2cc(C(=O)N3CCOCC3)c3ccccc3n2)cc1OC	-1.1%	x	i	4.8%	0.0%	x
COc1ccc(/C=N/Nc2nnc(-c3ncc[nH]3)c3ccccc23)cc1	0.0%	2.82µM*	i	44.9%	19.6%	4.47µM*
FC(F)(F)c1cccc(NC(=S)NCc2ccccc2)c1	-38.2%	4.47µM*	i	-10.0%	-40.7%	12.6µM*
O=c1c2cc(Cl)ccc2nc(-c2ccccc2)n1O	-0.1%	6.31µM*	i	-2.8%	-28.3%	0.6%
CC1C(=O)N(Cc2cn(Cc3ccco3)nn2)CCS(=O)(=O)N1Cc1ccc(-c2ccccc2Cl)cc1 (stereo not drawn)	u	x	11.2µM*	-11.5%	-31.5%	x
O=[N+]([O-])c1cccc(-c2n[nH]c(=S)n2-c2ccccc2)c1	-1.4%	7.08µM*	i	3.6%	-3.7%	-7.8%
COc1cc(CCNC2=CC(=O)c3ncccc3C2=O)ccc1O	u	x	x	23.8µM*	2.51µM*	x
Cc1nc(NC(=O)/C=C/c2ccccc2)n[nH]1	12.6µM*	u	i	3.8%[11.3 µM]	15.8%	u
COc1ccc(NC(=O)c2c(NC(=O)CNCc3ccco3)sc3c2CCC3)cc1	0.0%	-72.6%	i	-5.7%	-13.1%	u
Cc1nc(NC(=O)/C=C/c2ccccc2)sc1C(=O)Nc1ccccc1Cl	-15.5%	15.8µM*	i	-0.5%	-2.0%	u
COc1cc(NCCCCC(C)N)c2nccc(C)c2c1 (stereo not drawn)	u	x	u	x	-54.0%	x
CCC1CCCCN1CCCNC(=O)c1ccc2c(c1)N(Cc1ccc(Cl)cc1)C(=O)c1ccccc1S2(=O)=O (stereo not drawn)	u	x	i	28.2µM*	11.2µM*	x
O=C(Nc1nc2ccccc2s1)c1ccccc1	-4.3%	10µM*	i	x	-27.2%	u
CCCCC1(COC(=O)CCC(=O)O)C(=O)N(c2ccccc2)N(c2ccccc2)C1=O	2.2%	14.2%	i	-8.3%	-9.1%	-8.5%
COc1ccccc1NC(=S)N(CCN1CCOCC1)Cc1ccccc1F	-0.8%	-20.9%	i	-8.5%	2.6%	-21.8%
O=C1CCCC2=C1C(c1ccccc1)NC(=S)N2 (stereo not drawn)	-0.2%	-0.7%	i	5.5%	-2.7%	-21.1%
O=c1c2[nH]c3ccccc3c2ncn1CCC1=CCCCC1	4.1%	44.5%	i	-21.4%	-15.3%	-3.2%
CCCCn1c(SCC(=O)Nc2cccc(OC)c2)nc2ccc(N3CCOCC3)cc2c1=O	-1.4%	5.01µM*	x	x	-3.9%	12.6µM*
CN(C)CC1CCn2c(c(C3=C(c4cn(C)c5ccccc45)C(=O)NC3=O)c3ccccc32)C1 (stereo not drawn)	x	-26.1%	x	x	x	6.2%
SMILES	TGFb SMAD3 inh	RORg inh	ATXN viability	ATXN2 expr inh	HepG2 tox	VP16 counter
COc1ccccc1N1CCN(C(=O)CSc2n[nH]c(-c3ccccc3Cl)n2)CC1	-13.6%	x	x	x	-13.8%	x
CN1CCCC(CN(C)C(=O)c2cnn(-c3nccc(-c4ccccc4C(F)(F)F)n3)c2C2CC2)C1 (stereo not drawn)	x	x	i	x	x	x
O=C(N/N=C/c1cccc(C(F)(F)F)c1)c1ccc(O)cc1	5.2%	1.12µM*	i	-12.4%	2.7%	u
CSc1nc(=O)[nH]nc1Sc1ccccc1	-21.7%	x	u	x	-26.4%	x
C[C@@H](O)[C@H]1C(=O)N2C(C(=O)O)=C(SCCN=CN)C[C@H]12	x	x	i	1.7%	x	x
Cc1ccc(-n2c(Cc3ccccc3)n[nH]c2=S)cc1	-18.4%	3.98µM*	i	1.7%	0.1%	10µM*
CN(C)/C=C1/N=C(c2ccccc2)OC1=O	15.1%	10.6%	i	12.3%	-12.0%	11.9%
COc1cc2c(cc1OC)CN(c1nc(CN3CCCCC3)nc3sc4c(c13)CCCC4)CC2	9.2%	11.2µM*	u	-12.5%	11.4%	u
CCN(CC)c1ccc(NC(=O)C2COc3ccc(OC)cc3C2)c(C)c1 (stereo not drawn)	8.91µM*	x	u	u	-33.5%	x
c1ccc2c(Nc3nc(-c4ccncc4)nc4ccccc34)cccc2c1	-16.5%	24.8%	i	-23.0%	-63.8%	-22.9%
Cc1ccccc1C(=O)Nc1ccc(C(=O)N2CCCC(N(C)C)c3ccccc32)cc1 (stereo not drawn)	x	x	u	-20.2%	x	x
Cc1ccc(-c2cnc(N)n2C)cc1C	0.7%	20µM*	i	5.2%	1.2%	u
CC(C)(C)n1ncc2c(=O)n(Cc3c(F)ccc(F)c3Cl)cnc21	4.1%	x	x	x	-32.8%	x
COc1ccc(CNC(=S)Nc2cccc(C)c2)cc1	u	10µM*	i	15.5%	3.5%	20µM*
c1nc(N2CCOCC2)c2cc(-c3ccoc3)ccc2n1	x	-10.6%	x	x	x	-5.4%
CCN(CC(=O)NCc1cccs1)C(=O)Cc1ccc(C)c(C)c1	-20.8%	x	i	10.9%	-35.3%	x
O=C(O)CCCn1cc(NC(=O)c2c(F)cccc2F)cn1	-1.5%	-25.7%	i	10.7%	1.9%	-1.4%
CCN(CC)c1ccc(-c2n[nH]c(=S)n2-c2ccccc2C)cc1	0.1%	u	u	-26.9%	-14.8%	-13.7%
